# PubChem BioAssay (EPA / NIEHS)
# Inconclusive results are not listed. The source made the active and inactive calls. The calls were made as follows, unless noted: active = hit-call score of the fitted dose curve at least 0.9, where 1 is the maximum; inconclusive = response in the unintended direction; inactive = score below 0.9.
# How the values were obtained:
# [1] = CEETOX_H295R_MTT_cell_viability: Viability Assessment in the CeeTox HT-H295R MTT Assay (AID 2283718; active = hit-call score of the fitted dose curve at least 0.9, where 1 is the maximum; inactive = score below 0.9;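 as to AC50: curve fitted both ways so AC50 may mark viability loss or gain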)
# Summary of the method: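 H295R cells prestimulated 48 h with 10 uM forskolin, then exposed 48 h to test chemical (0.1% DMSO final). Viability by MTT (0.5 mg/ml, 4 h, 37 C), absorbance 570/650 nm; percent change versus DMSO, bidirectional fit.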
# [2] = tested on: Thyroperoxidase (TPO), gene 54314; assay: CCTE_Simmons_AUR_rTPO: CCTE's Amplex UltraRed Assay for Thyroperoxidase (TPO) Inhibition, Simmons Lab (AID 2283662);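 as to AC50: potency for loss of signal meaning inhibition of peroxidase activity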
# Summary of the method: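 Endpoint is decreased Amplex UltraRed fluorescence after a 30-min, 37C reaction of rat thyroid microsomes with 300 uM H2O2. Eight test concentrations (5 nM–87.5 uM final) in 0.5% DMSO, three biological replicates each.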
# [3] = CCTE_Simmons_CellTiterGLO_HEK293T: Viability Assessment in CCTE's Assays for Thyroperoxidase (TPO) Inhibition, Simmons Lab (AID 2283665);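 as to AC50: cells exposed to compound for 24 h before readout; actives reduce ATP signal below DMSO vehicle meaning cytotoxicity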
# Summary of the method: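 HEK293T cells in DMEM with 1% FBS were dosed with 8 concentrations (5 nM–87.5 uM final, 0.5% DMSO) for 24 hr at 37C; ATP content was read by CellTiter-Glo luminescence, loss-of-signal versus DMSO, three biological replicates.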
# [4] = target: Luciferin 4-monooxygenase (Photinus pyralis) (UniProt P08659); assay: CCTE_Simmons_QuantiLum_inhib_2: CCTE's Firefly Luciferase Inhibition Assay, Simmons Lab (AID 2283767);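 as to AC50: potency for inhibitors that lower luciferase luminescence relative to DMSO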
# Summary of the method: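 Recombinant firefly luciferase (5 ng/well, 200 mM potassium phosphate with 1 mg/ml BSA) was exposed to 8 concentrations from 5 nM to 87.5 uM (final, 0.5% DMSO) for 30 min at 37C in the dark. Loss of luminescence versus DMSO was read after injecting D-luciferin/ATP-analogue reagent.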
# [5] = ACEA_AR_antagonist_AUC_viability: ACEA Biosciences xCELLigence Real-Time Cell Analysis on Androgen Receptor Antagonism for Viability (AID 2283776);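 also: 22Rv1 human prostate cancer cells growing on impedance electrode plates; area under impedance growth curve at 80 h after dosing as viability; hits lower the growth signal relative to DMSO meaning cytotoxicity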
# Summary of the method: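 Viability endpoint from label-free cell-index monitoring: 22Rv1 cultures treated with an eight-point 1:4 dilution series starting at 100 uM final, AUC at 80 h fitted against DMSO.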
# [6] = ACEA_AR_agonist_AUC_viability: ACEA Biosciences xCELLigence Real-Time Cell Analysis on Androgen Receptor Agonism for Viability (AID 2283775);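 as to AC50: viability read 80 hours after compound addition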
# Summary of the method: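 Read-out is area under the impedance curve at 80 h post-dose in 22Rv1 cells, with DMSO as baseline and signal loss taken as reduced viability. Compounds ran in duplicate from 100 uM final.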
# [7] = STM_H9_OrnCyssISnorm_ratio: Stemina devTOX quickPredict H9 human embryonic stem cell (hESC)-based Assay for Ornithine (ORN):Cystine (CYSS) Ratio (AID 2283714)
# Summary of the method: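 Undifferentiated H9 hESCs were exposed to compound for 72h with media and chemical replaced every 24h. Final 24-h conditioned media were deproteinized and analysed by UPLC-HRMS. ORN and CYSS peak areas were normalized to C13 internal standards and the ratio taken versus 0.1% DMSO.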
# [8] = Tanguay_ZF_120hpf_SOMI_legacy: (Legacy) Oregon State University Tanguay Lab 120 Hour Post-fertilization zebrafish Assay for Somite Malformation (AID 2283647)
# Summary of the method: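 Binary brightfield scoring of somite defects at 120 hpf in 5D wild-type larvae; one dechorionated embryo per well, static exposure from 6 hpf, 28C, sealed and dark. Final DMSO 0.64%; trimethyltin chloride 5uM positive control.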
# [9] = Tanguay_ZF_120hpf_PFIN_legacy: (Legacy) Oregon State University Tanguay Lab 120 Hour Post-fertilization zebrafish Assay for Pectoral Fin Malformation (AID 2283648);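 also: each larva judged yes or no for fin defect by brightfield with dead larvae skipped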
# Summary of the method: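 Tropical 5D wild-type embryos, dechorionated with pronase at 4 hpf, were placed singly in wells at 6 hpf and statically exposed until 120 hpf at 28C, sealed and dark, with 0.64% (vol/vol) final DMSO; pectoral fin malformation scored present/absent.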
# [10] = Tanguay_ZF_120hpf_CFIN_legacy: (Legacy) Oregon State University Tanguay Lab 120 Hour Post-fertilization zebrafish Assay for Caudal Fin Malformation (AID 2283649)
# Summary of the method: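 Dechorionated 5D wild-type zebrafish, static exposure 6–120 hpf, 28C, sealed and dark, 0.64% v/v DMSO final. Binary fin-malformation call at 120 hpf, brightfield; gain of signal vs DMSO baseline.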
# [11] = Tanguay_ZF_120hpf_PIG_legacy: (Legacy) Oregon State University Tanguay Lab 120 Hour Post-fertilization zebrafish Assay for Pigmentation Malformation (AID 2283650)
# Summary of the method: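 Tropical 5D wild-type zebrafish embryos, dechorionated with pronase at 4 hpf, were exposed singly from 6 hpf to 120 hpf statically at 28C in sealed, dark plates with 0.64% DMSO; pigmentation scored present/absent by brightfield microscopy, fitted against DMSO.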
# [12] = Tanguay_ZF_120hpf_CIRC_legacy: (Legacy) Oregon State University Tanguay Lab 120 Hour Post-fertilization zebrafish Assay for Circulatory Malformation (AID 2283651)
# Summary of the method: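 Tropical 5D wild-type embryos, dechorionated with pronase at 4 hpf, were placed singly in wells at 6 hpf and exposed statically at 28C to 120 hpf (0.64% DMSO final). Circulatory malformation was scored present/absent by brightfield microscopy.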
# [13] = Tanguay_ZF_120hpf_SWIM_legacy: (Legacy) Oregon State University Tanguay Lab 120 Hour Post-fertilization zebrafish Assay for Swim Bladder Malformation (AID 2283654);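 also: swim bladder malformation in each larva scored yes or no under brightfield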
# Summary of the method: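 Dechorionated Tropical 5D wild-type embryos, placed singly from 6 hpf, were statically exposed at 28C to 120 hpf with 0.64% DMSO final; swim bladder malformation was scored present/absent by brightfield microscopy, gain of signal relative to DMSO controls.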
# [14] = Tanguay_ZF_120hpf_TRUN_legacy: (Legacy) Oregon State University Tanguay Lab 120 Hour Post-fertilization zebrafish Assay for Truncated Body (AID 2283655)
# Summary of the method: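 Whole-embryo zebrafish screen: dechorionated 5D embryos, static exposure 6–120 hpf, 28C, sealed foil-covered plates, 0.64% DMSO. Binary truncation call; gain of signal versus DMSO baseline.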
# [15] = Tanguay_ZF_120hpf_NC_legacy: (Legacy) Oregon State University Tanguay Lab 120 Hour Post-fertilization zebrafish Assay for Notochord and Tail Malformation (AID 2283656)
# Summary of the method: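 Dechorionated 5D zebrafish, 1/well from 6 hpf; static exposure to 120 hpf, 28C, sealed, dark; final DMSO 0.64% v/v. NC scored binary (present/absent); dead embryos not scored. Fit vs DMSO baseline, gain direction.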
# [16] = Tanguay_ZF_120hpf_TR_legacy: (Legacy) Oregon State University Tanguay Lab 120 Hour Post-fertilization zebrafish Assay for Touch Response (AID 2283667)
# Summary of the method: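 Tropical 5D wild-type zebrafish embryos were exposed statically in sealed, foil-covered plates at 28C until 120 hpf, with 0.64% (vol/vol) final DMSO. Touch response was scored as present or absent; embryos that died were not scored.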
# [17] = Tanguay_ZF_120hpf_ActivityScore_legacy: (Legacy) Oregon State University Tanguay Lab 120 Hour Post-fertilization zebrafish Assay Score for Activity (AID 2283742)
# Summary of the method: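 Tropical 5D wild-type zebrafish embryos, dechorionated with pronase at 4 hpf, were exposed singly from 6 hpf to 120 hpf statically at 28C in 0.64% DMSO. Malformations and mortality were scored as binary by brightfield, with the activity score combining 18 morphology components.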
# Sequence of Luciferin 4-monooxygenase (Photinus pyralis) (P08659 whole entry, looked up): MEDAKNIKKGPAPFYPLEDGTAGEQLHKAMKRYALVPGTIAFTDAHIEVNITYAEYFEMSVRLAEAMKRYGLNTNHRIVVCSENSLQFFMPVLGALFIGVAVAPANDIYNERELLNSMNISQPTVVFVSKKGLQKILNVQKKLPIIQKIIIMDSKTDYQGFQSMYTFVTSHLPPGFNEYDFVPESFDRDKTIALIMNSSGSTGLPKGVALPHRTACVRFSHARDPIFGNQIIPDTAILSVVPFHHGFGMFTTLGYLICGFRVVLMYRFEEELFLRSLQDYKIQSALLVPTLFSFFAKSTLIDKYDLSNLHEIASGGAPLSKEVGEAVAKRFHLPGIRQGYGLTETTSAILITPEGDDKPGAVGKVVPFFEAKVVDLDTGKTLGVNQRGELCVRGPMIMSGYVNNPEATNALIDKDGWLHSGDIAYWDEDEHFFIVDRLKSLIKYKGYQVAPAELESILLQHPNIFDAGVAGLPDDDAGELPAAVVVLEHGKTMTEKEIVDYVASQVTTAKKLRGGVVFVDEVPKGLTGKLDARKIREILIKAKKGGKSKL
smiles,measurement,setting,value
Cc1cccc(C)c1C,outcome,[1],inactive
CCCCCCCCCCCCCOS(=O)(=O)O,AC50,[2],42.6 µM (active)
same,AC50,[3],32.5 µM (active)
same,outcome,[4],inactive
same,outcome,[5],inactive
COc1cc2ncnc(Nc3cccc(Cl)c3)c2cc1OC,outcome,[1],inactive
CCCCCCCCCCCCCCCC(=O)OC[C@H](O)[C@H]1OC(=O)C(O)=C1O,AC50,[2],18.3 µM (active)
same,AC50,[3],74.2 µM (active)
same,outcome,[4],inactive
same,outcome,[6],inactive
same,outcome,[5],inactive
CCCCc1ccc(N)cc1,AC50,[2],0.00854 µM (active)
same,AC50,[3],17.4 µM (active)
same,outcome,[4],inactive
same,outcome,[6],inactive
same,outcome,[5],inactive
Cc1ccc2n[nH]nc2c1,outcome,[1],inactive
O=c1cc(-c2ccccc2)oc2cc(O)cc(O)c12,AC50,[2],23 µM (active)
same,outcome,[3],inactive
same,outcome,[1],inactive
same,AC50,[4],5.53 µM (active)
same,outcome,[5],inactive
c1ccc2c(c1)c1cccc3ccc4cccc2c4c31,outcome,[2],inactive
same,outcome,[4],inactive
CN(C)c1ccc(O)c2c1C[C@H]1C[C@H]3[C@H](N(C)C)C(=O)C(C(N)=O)=C(O)[C@@]3(O)C(=O)C1=C2O,AC50,[2],0.607 µM (active)
same,outcome,[4],inactive
CC(C)c1cccc(O)c1,AC50,[2],25.9 µM (active)
same,outcome,[3],inactive
same,outcome,[1],inactive
same,outcome,[4],inactive
same,outcome,[5],inactive
Cc1ccc(C(C)C)cc1O,outcome,[2],inactive
same,outcome,[3],inactive
same,outcome,[1],inactive
same,outcome,[4],inactive
same,outcome,[6],inactive
same,outcome,[5],inactive
CCN(CC)CCOC(=O)c1ccc(N)cc1,outcome,[7],inactive
same,AC50,[6],20.5 µM (active)
same,outcome,[5],inactive
CC(C)=CCCC(C)CC=O (configuration not stated),outcome,[2],inactive
same,outcome,[3],inactive
same,outcome,[4],inactive
same,outcome,[6],inactive
same,outcome,[5],inactive
Nc1ccc(F)c([N+](=O)[O-])c1,outcome,[1],inactive
C=CC(C)(C)O,outcome,[1],inactive
c1ccc2[nH]ccc2c1,AC50,[2],1.14 µM (active)
same,outcome,[3],inactive
same,outcome,[4],inactive
same,outcome,[6],inactive
same,outcome,[5],inactive
O=C(O)c1ccc([N+](=O)[O-])cc1,outcome,[8],inactive
same,outcome,[9],inactive
same,outcome,[10],inactive
same,outcome,[11],inactive
same,outcome,[12],inactive
same,outcome,[13],inactive
same,outcome,[14],inactive
same,outcome,[15],inactive
same,outcome,[16],inactive
same,outcome,[1],inactive
same,outcome,[17],inactive
same,outcome,[6],inactive
O=C(O)C[C@H](O)C[C@H](O)/C=C/c1c(C2CC2)nc2ccccc2c1-c1ccc(F)cc1,outcome,[1],inactive
C=CCOc1nc(OCC=C)nc(OCC=C)n1,outcome,[1],inactive
COc1cc(C(C)(C)C)c(O)c(C(C)(C)C)c1,AC50,[2],2.32 µM (active)
same,AC50,[3],26.8 µM (active)
same,outcome,[4],inactive
same,outcome,[6],inactive
same,outcome,[5],inactive
CC(C)=CCCC(C)=CCCC(C)=CCO,outcome,[2],inactive
same,AC50,[3],95 µM (active)
same,AC50,[1],54.2 µM (active)
same,outcome,[4],inactive
CC1(C)[C@H](C(=O)OCc2cccc(Oc3ccccc3)c2)[C@@H]1C=C(Cl)Cl,outcome,[1],inactive
O=Nc1ccc(Nc2ccccc2)cc1,outcome,[2],inactive
same,AC50,[3],84 µM (active)
same,AC50,[4],53.8 µM (active)
same,outcome,[6],inactive
same,outcome,[5],inactive
Nc1cc([N+](=O)[O-])ccc1Cl,outcome,[1],inactive
Cc1ccc(O)c(C(C)(C)C)c1,AC50,[2],20.6 µM (active)
same,AC50,[3],65.6 µM (active)
same,outcome,[4],inactive
same,outcome,[6],inactive
same,outcome,[5],inactive
CSc1nc(NC2CC2)nc(NC(C)(C)C)n1,outcome,[2],inactive
same,outcome,[3],inactive
same,outcome,[1],inactive
same,outcome,[4],inactive
same,outcome,[6],inactive
same,outcome,[5],inactive
O=C(Cl)c1cccc(C(=O)Cl)c1,AC50,[2],7 µM (active)
same,outcome,[3],inactive
same,outcome,[4],inactive
same,AC50,[5],8.27 µM (active)
